Compound activity deposited in PubChem BioAssay by National Center for Advancing Translational Sciences (NCATS).
An excerpt weighted towards active compounds, which were near 11% of everything screened.
PNC inhibitor: inhibitors of perinucleolar compartment assembly. AID 2417. PC3M PTB-GFP, PNC prevalence imaging, 16 h; hits give low values. hit rate 3.1% among 140,000. activity change (PNC), negative = inhibition, % at 10 µM;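 active means readout at or below -70, meaning at least 70% loss of cells showing the perinucleolar compartment, a nuclear body marking cancer cells; inconclusive means readout between -30 and a set limit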;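 further: plate controls were DMSO wells for no effect and camptothecin positive control wells for full effect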
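PC3M cells stably expressing PTB-GFP, 750–1000 cells/well, treated 16 h at 37 °C with compound (23 nl of library stock), in duplicate. After paraformaldehyde fixation and Hoechst stain, imaged at 20x; PNC prevalence scored by image analysis.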
ALDH1A1 inh: ALDH1A1 (human) enzyme inhibition. hit rate 7.3% among 220,000. Purified ALDH1A1, NADH fluorescence, propionaldehyde substrate. Potency, µM (highest dose often 75.3 µM), inactives show at the top dose activity, negative = inhibition, hits mostly inhibitors;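 further: potency means the concentration at half of the fitted maximal effect; plate controls were no enzyme wells and a reference inhibitor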
Target sequence (P00352 whole entry, looked up): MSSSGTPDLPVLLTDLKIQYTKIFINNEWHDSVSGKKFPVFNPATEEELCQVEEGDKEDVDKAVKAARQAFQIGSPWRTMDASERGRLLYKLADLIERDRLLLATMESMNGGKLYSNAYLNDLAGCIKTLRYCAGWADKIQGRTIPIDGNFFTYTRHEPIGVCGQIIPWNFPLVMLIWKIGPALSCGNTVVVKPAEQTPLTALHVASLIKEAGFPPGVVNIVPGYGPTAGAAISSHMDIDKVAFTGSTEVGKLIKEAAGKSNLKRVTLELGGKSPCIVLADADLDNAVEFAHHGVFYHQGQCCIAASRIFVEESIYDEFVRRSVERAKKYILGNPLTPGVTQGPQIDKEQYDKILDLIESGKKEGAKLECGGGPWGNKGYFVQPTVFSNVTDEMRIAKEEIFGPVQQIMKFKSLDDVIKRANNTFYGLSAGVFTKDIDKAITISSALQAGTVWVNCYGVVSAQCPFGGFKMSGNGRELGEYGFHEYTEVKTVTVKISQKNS
HPGD inh: HPGD (human) dehydrogenase inhibition | AID 894 | hit rate 4.3% among 150,000 | purified HPGD, NADH fluorescence kinetic, PGE2 substrate | Potency, µM, without a hit: at the top dose activity change, negative = inhibition, hits mostly inhibitors | P15428; further: potency means the concentration at half of the fitted maximal effect; on the % scale 0 is the no-effect control and ±100 the full control effect
Target sequence (P15428 whole entry, looked up): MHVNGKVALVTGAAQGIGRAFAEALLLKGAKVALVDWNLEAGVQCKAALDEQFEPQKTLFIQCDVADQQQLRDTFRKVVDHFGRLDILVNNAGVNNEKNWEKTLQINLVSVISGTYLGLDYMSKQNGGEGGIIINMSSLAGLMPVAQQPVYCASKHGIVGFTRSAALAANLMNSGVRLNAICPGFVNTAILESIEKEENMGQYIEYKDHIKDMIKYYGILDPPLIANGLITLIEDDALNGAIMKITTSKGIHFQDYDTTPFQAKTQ
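20 nM HPGD preincubated 15 min at room temperature with compound in 50 mM Tris-HCl pH 8, 0.01% Tween 20. Started with 1 mM NAD+ and 30 uM prostaglandin E2; NADH fluorescence (360/450 nm) read 5 times over 30-s intervals, last minus first.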
HTT cytoprotect: protects HTT-Q103 PC12 cells, measured by ATP | AID 1471 | PC12 HTT-Q103 induced, cytoprotection, ATP luminescence, 40 h | Potency, µM (titrated, usually from 56.4 µM), inactives show cytoprotection (ATP increase), most hits filed as activators | hit rate 0.14% among 230,000; active means well fitted curve in the direction sought with a large enough effect; inconclusive means small, poorly fitted or top-dose-only effect, or another doubt; inactive means no such curve, though single readings can be large; an effect the other way counts as inactive or inconclusive; further: potency means the concentration at half of the fitted maximal effect; % of control where 0% means no effect; nearly all actives have a fitted effect of over 45% in size
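Quantitative HTS on tebufenozide-induced (100 nM) PC12 cells expressing HTTQ103 exon 1–GFP; compounds tested as a concentration series; survival measured via cellular ATP.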
GoLoco inh red: RGS12 GoLoco-Gai1 interaction inhibition; P63096; Gai1:RGS12 GoLoco peptide FP, rhodamine, 10 min; Potency, µM (titrated, usually from 61.6 µM), inactives show top-dose activity, negative = inhibition, usual class: inhibitors; hit rate 0.44% among 230,000; AID 880; active means well fitted inhibition curve with a large enough effect, not every such curve was filed as active; inactive means no such curve, though single readings can be large or run the other way; further: potency means the concentration at half of the fitted maximal effect; on the % scale 0 is the no-effect control and ±100 the full control effect; nearly all actives have a fitted effect of over 30% in size
HttQ103 aggreg: mutant huntingtin aggregation inhibition; PC12 HttQ103-GFP aggregates, Acumen cytometry, 40 h; Potency, µM (titrated, usually from 46.1 µM), for inactives: top-dose activity change, negative = inhibition, usual class: inhibitors; hit rate 1.1% among 220,000; active means well fitted curve in the direction sought with a large enough effect; inconclusive means small, poorly fitted or top-dose-only effect, or another doubt; inactive means no such curve, though single readings can be large; an effect the other way counts as inactive or inconclusive; further: potency means the concentration at half of the fitted maximal effect; on the % scale 0 is the no-effect control and ±100 the full control effect; nearly all actives have a fitted effect of over 60% in size
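Multiplexed with ATP-based cell death, this channel scores GFP aggregates in PC12 cells expressing inducible HTTex1-Q103-GFP. Induction used 100 nM tebufenozide; compounds were tested in concentration series.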
* hit, by the source's call; ? = inconclusive; . = no result given; [ ] = dose if it differs, or a comment. Unless noted, the call rests on the fitted dose curve; in most records, active means well fitted inhibition curve with a large enough effect (not every such curve was filed as active); inconclusive means small, poorly fitted or top-dose-only effect, or another doubt; inactive means no such curve, though single readings can be large or run the other way.

SMILES	PNC inhibitor	ALDH1A1 inh	HPGD inh	HTT cytoprotect	GoLoco inh red	HttQ103 aggreg
Cc1ccc(NC(=O)COc2ccc(Br)cn2)cc1	.	-8%	.	4%[10 µM]	3%	3%[9.22 µM]
COc1ccc(OC)c(-n2cnc3cc(C(=O)O)ccc32)c1	-5	5%	16µM*	-8%	36%	4%
COc1ccc(Oc2ncc3ncc(=O)n(Cc4cccc(OC)c4)c3n2)cc1	.	-5%	18µM*	-139%	0%	.
O=C(CSc1nnc(COc2ccc(Cl)cc2)o1)N1c2ccccc2CCc2ccccc21	-17	22µM*	2%	-53%	7%	-14%
COc1ccc(/C=C2/N=C(SCC(=O)Nc3cc(C)on3)N(c3ccccc3)C2=O)cc1	3	6%	27%	22%[10 µM]	6%	-1%
CC(=O)c1cccc(NC(=O)CN(C)Cc2ccc(OC(F)F)cc2)c1	.	11µM*	.	4%[10 µM]	-7%	13%[9.22 µM]
CC(C)Nc1nc(-c2ccccn2)nc(-c2ccccc2)c1C#N	.	-9%	.	-20%	15%	3.5µM*
CN(C)CCCNCCCNC(=O)c1ccncc1	-1	-6%	-5%	-2%	-4%	3%
CC(C)(C)n1nnnc1CN1CCSCC1	12	25µM*	-2%	-1%[10 µM]	-2%	-25%
C=CCc1cccc(CNc2nc3ccccc3n2C(C)C)c1O	4	-6%	-6%	-65%	5%	18µM*
CCCCCC(CC)COC(=O)CC(C(=O)OCC(CC)CCCC)S(=O)(=O)O (stereo not drawn)	.	.	.	-2%	.	-12%
O=c1cc(CSc2nnc(Nc3ccccc3F)s2)nc2sccn12	.	-10%	.	-97%	12%	-26%
CN(C)CCCN1C(=O)C(=O)/C(=C(/O)c2ccc3c(c2)OCCO3)C1c1ccco1 (stereo not drawn)	-86*	-1%	-7%	-3%[0.074 µM]	10%	5%
OCC1(Cc2ccccc2)CCN(Cc2ccc(-c3ccco3)cc2)CC1	.	?	.	0%[10 µM]	13%	-4%[9.22 µM]
COC(=O)c1ccc(NC(CC(C)C)C(=O)OC)c([N+](=O)[O-])c1 (stereo not drawn)	-119*	-3%	-6%	6%[10 µM]	1%	-13%
Cc1ccc(NCCC(=O)c2cccs2)cc1	.	0.89µM*	.	.	1%	-2%
O=C(O)c1[nH]c2ccc([N+](=O)[O-])cc2c1-c1ccccc1	.	.	.	19%[10 µM]	4%	-13%[9.22 µM]
CCN1C(=O)C(CC(=O)Nc2ccc(OC)cc2)N(CCc2ccccc2)C1=S (stereo not drawn)	.	2µM*	.	-50%	-6%	-22%
O=C(Oc1ccccc1)N1CCC2(CCCN(c3ccccn3)C2)CC1	.	?	-25%	16%	1%	.
NC(=O)C1(NC(=O)[C@@H]2CC3(CC(c4cccc(NC(=O)[C@@H]5CCC(=O)N5)c4)=NO3)CN2C(=O)c2ccccc2)CC1 (stereo partly drawn)	33	3%	-1%	10%	1%	27%
O=c1cc(-c2ccccc2O)oc2cc(O)ccc12	.	4%	?	.	15%	.
COc1ccccc1CNc1ccnc(-c2ccc3c(c2)OCO3)n1	.	0%	-8%	3%	0%	.
CCOC(=O)c1ccccc1NC(=O)c1cccnc1	?	-8%	-11%	-8%[10 µM]	-2%	-22%
CCOC(=O)N1CCC(n2c(SCC(=O)NCCc3ccc(S(N)(=O)=O)cc3)nc3ccccc3c2=O)CC1	.	-12%	.	-20%	9%	13%
Cc1ccc(NC(=O)CSC(N)=O)cc1Cl	0	3.5µM*	-13%	12%	12%	6%
SMILES	PNC inhibitor	ALDH1A1 inh	HPGD inh	HTT cytoprotect	GoLoco inh red	HttQ103 aggreg
O=[N+]([O-])c1cc(Cl)cc(/C=N\Nc2ccccn2)c1O	15	1%	-17%	-72%	1%	2.2µM*
Cc1cc(C)c(S(=O)(=O)NCc2ccncc2)c(C)c1	?	6%	-6%	35%	-2%	6.3µM*
O=C1CC(c2ccccc2)Cc2nc3ncnn3cc21 (stereo not drawn)	25	-7%	-14%	-27%	0%	-4%
CCOc1ccc(CC(=O)NNC(=S)Nc2ccc(OC)c(OC)c2)cc1	.	1%	.	-36%	15%	14%
C=CCOC(=O)C1=C(C)Nc2nnnn2C1c1cc(OC)ccc1OC (stereo not drawn)	42	4.5µM*	2%	-2%	1%	9%
CCOc1cc([C@@H]2C[C@H]3CN(c4ccccc4)C(=O)[C@]34CCCN24)ccc1OC	.	-15%	.	-161%	121%	7.1µM*
COC(=O)COc1cc(Cl)c(C=O)cc1OC	.	1%	.	48%	0%	5%[9.22 µM]
CCCC[C@@H]1C[C@H]1C(NC(=O)c1ccc(C(F)(F)F)cc1)c1ccc(C(=O)OC)cc1 (stereo partly drawn)	.	?	-3%	-14%	3%	.
Cc1ccc(S(=O)(=O)N(C)c2ccc(C(=O)N3CCCCC3)cc2)cc1	39	-7%	0.4µM*	9%	4%	-49%
CCOc1ccc(C(=O)C2CCN(CC(=O)Nc3ccccc3N3CCOCC3)CC2)cc1	26	25µM*	-25%	-16%[10 µM]	8%	?
O=C(CC(c1cccs1)S(=O)(=O)c1ccccc1)c1ccc(F)cc1 (stereo not drawn)	-11	25µM*	-1%	-15%[10 µM]	2%	-6%
CSC1=C(C#N)C(c2ccc3c(c2)OCO3)C2=C(CCCC2=O)N1 (stereo not drawn)	-23	-6%	16µM*	-28%[10 µM]	-3%	?
O=C(CSCc1c(F)cccc1Cl)NCCSCc1ccco1	.	?	.	-36%	6%	9%[9.22 µM]
CO/N=C/NC(=O)c1c(OC)ccnc1Oc1ccccc1	37	6.3µM*	-8%	-9%	13%	3%
COc1ccc(N2C(=O)/C(=C/c3cccs3)NC2=S)cc1	?	3.2µM*	3.5µM*	10%[10 µM]	-14%	23%
COc1ccc(NC(=O)Cn2cnc3c(nnn3-c3ccc(C)cc3)c2=O)cc1	.	7%	.	0%	-2%	1%
CCOc1ccc(C(=O)CCN2CCCCCC2)cc1	19	0.063µM*	-14%	-36%	4%	?
Cc1ccccc1-c1nc(S(=O)(=O)c2ccc(Br)cc2)c(NCc2cccnc2)o1	42	?	-17%	-24%	8%	?
N#C/C(=C\c1ccccc1)C(=O)Nc1nncs1	.	-3%	.	-12%[10 µM]	7%	-2%[9.22 µM]
O=C(COC(=O)CCSc1ccc(Cl)cc1)Nc1ccc(F)cc1	12	-5%	-26%	0%[10 µM]	8%	-4%
Cc1cccc(OCCCC(=O)NC(C)c2ccccc2)c1 (stereo not drawn)	-5	-3%	-15%	0%	2%	5%
